High-throughput results: PubChem BioAssay, The Scripps Research Institute Molecular Screening Center
LEDGF integ inh – blocks HIV-1 LEDGF/p75-dependent DNA integration. TR-FRET IN-LEDGF/p75 DNA integration, Eu/Cy5. inhibition, % at 3.7 µM. hit rate 0.64% among 370,000. AID 743269;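 active = inhibition above the screen-wide mean plus 3 SD, cut at about 13% in these data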;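 also: signal is the Cy5 over europium emission ratio at 671 and 618 nm; 0% = plate median of compound wells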
UHRF1 binding – human UHRF1 methylated DNA binding inhibitors. UHRF1 binding to methylated oligo, TR-FRET. inhibition, % at 4.4 µM. hit rate 0.75% among 370,000; in the data active = inhibition above about 21%;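 also: UHRF1 SRA domain binding a hemimethylated CpG hairpin DNA probe; 0% = median of test compound wells and 100% = reference inhibitor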
TCR CD3 inh – human TCR-CD3 binding inhibition. TAMRA-labeled TCR probe fluorescence, biochemical. inhibition, % at 9.4 µM. hit rate 0.37% among 360,000. AID 651800; in the data active = inhibition above about 19%;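 also: recombinant mutant TCR 2C K166C tagged with TAMRA read by polarization; 0% = receptor in buffer alone and 100% = receptor with positive control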
MBD2 inh – blocks human MBD2 binding to methylated DNA | Q9UBB5 | TR-FRET, MBD2 binding to methylated oligonucleotide | inhibition, % at 4.4 µM | hit rate 0.31% among 370,000 | AID 686964; in the data active = inhibition above about 13%
Rin1-Abl PPI inh – blocks binding of human Rin1 to Abl; P00519+Q13671; TR-FRET Rin1/Abl binding, biochemical; inhibition, % at 7.35 µM; hit rate 0.4% among 360,000; AID 588664; in the data active = inhibition above about 5%, passing the limit was not always enough
Numbers without * were called inactive; / = no result shown. Rows were chosen to be rich in hits. Some 2% of all compounds tested hit in one or more screens of this group.

SMILES	LEDGF integ inh	UHRF1 binding	TCR CD3 inh	MBD2 inh	Rin1-Abl PPI inh
CCOc1cc(NC(=O)c2ccco2)c(OCC)cc1NC(=O)CCc1ccccc1OC	15.4*	-1.4	-5.2	0.4	-2.2
CN(Cc1ccccc1)c1nc(-c2cccc([N+](=O)[O-])c2)nc2ccccc12	-2.1	23.1*	-3.0	3.5	-0.3
O=C(NNC(=S)NC(=O)c1cccs1)c1ccc(NC(=O)c2ccccc2)cc1	1.7	1.7	15.0	0.2	-0.9
C/C(=N\N=C(N)N)c1ccc(Cl)cc1Cl	-5.0	38.4*	-0.8	1.4	0.6
Cc1ccc(S(=O)(=O)OCC(=O)Nc2ccc(C(=O)O)c(O)c2)cc1	14.7*	7.7	4.6	8.0	-0.9
Cn1cnc2c1c(=O)n(Cc1cccc(F)c1)c(=O)n2C	3.9	-2.2	8.1	3.2	-0.1
COc1ccc(-c2cc(C(=O)NNC(=S)NC(=O)c3c(-c4ccccc4)noc3C)[nH]n2)cc1	-11.4	21.5*	-1.3	1.1	-1.5
CCC(C)[C@H]1CNC(=O)C(=O)N1CCc1cccc2ccccc12 (stereo partly drawn)	-3.8	2.8	-9.1	7.2	/
O=C(COc1ccc(Cl)cc1Cl)N/N=C/c1cccnc1	0.4	-1.9	4.8	2.0	2.7
CCC1CCCCN1CCCNC(=O)c1ccc2c(c1)c(C)c(C)n2C (stereo not drawn)	0.9	-1.8	5.3	-0.5	1.4
COc1ccc2c(c1OC)CN(C)CCc1cc3c(cc1C(=O)C2)OCO3	6.1	21.0*	0.8	13.1	-2.7
Cc1nn(C(C)c2nc(-c3ccccc3)no2)c(C)c1[N+](=O)[O-] (stereo not drawn)	-2.6	33.3*	3.3	-1.1	-1.4
CC1=C(C(=O)NCc2ccc(Cl)cc2)C2(CCC(C)CC2)OC1=O (stereo not drawn)	-4.0	-2.6	-7.1	-6.8	-1.5
O=c1cc(CO)oc(CN2CCN(c3ccccc3)CC2)c1O	-4.8	3.5	-0.4	3.5	-0.9
COc1ccccc1CCC(=O)NCCCn1ccc2ccccc21	4.4	-0.6	5.3	0.0	0.4
Cn1ccs/c1=N\C(=O)Nc1cccc(C(F)(F)F)c1	0.1	11.8	2.3	-2.4	-4.2
COc1cc(NC(C)=O)c2ncccc2c1NC(C)=O	-1.6	-1.7	2.2	-1.4	1.3
O=C(NC1CCCCC1)C(c1ccc2ncccc2c1)N(Cc1ccc2c(c1)OCO2)C(=O)c1cccs1 (stereo not drawn)	-0.6	-2.7	-2.7	-2.2	1.8
O=C(O)c1ccccc1C1Nc2ccccc2C(=O)N1CCCN1CCOCC1 (stereo not drawn)	2.5	40.2*	1.4	4.7	1.2
CCNC(=O)N(C)[C@H]1C[C@@H](c2ccccc2)N(C(C)=O)C[C@H]1CO	-1.0	0.9	5.5	-0.1	/
C=CCN=C1NC(c2ccccc2C(F)(F)F)C(C(=O)OC)=C(C)N1Cc1ccc(C(F)(F)F)cc1 (stereo not drawn)	3.5	1.0	2.4	-1.5	/
COc1ccc(N(CC(=O)NC2CC3CCC2C3)S(=O)(=O)c2ccc(C)cc2)cc1Cl (stereo not drawn)	1.9	21.8*	4.5	5.4	1.7
Cc1ccc2nc(-c3ccco3)c(CC(C)(C)C)n2c1	10.3	22.6*	-2.9	-0.4	4.3
COC(=O)c1ccccc1-c1ccc(/C=N/NC(=O)c2cc3ccccc3o2)o1	0.6	-3.0	-0.8	3.3	-3.1
CCN(CC)c1ccc(-c2nnc(SCC(=O)N(CCOC)c3c(N)n(CC(C)C)c(=O)[nH]c3=O)o2)cc1	-0.6	80.4*	7.2	0.5	-2.8
SMILES	LEDGF integ inh	UHRF1 binding	TCR CD3 inh	MBD2 inh	Rin1-Abl PPI inh
CC12CCC(=O)N1C(C(=O)N1CCN(S(=O)(=O)c3ccccc3F)CC1)CS2 (stereo not drawn)	-5.8	0.9	-4.9	0.7	-4.8
COc1cccc(C(=O)Oc2c(Br)cc(Br)cc2/C=N/NC(=O)c2cc(C)[nH]n2)c1	-4.1	30.5*	0.9	2.1	-4.5
O=C(NC1CCCCC1)C(c1ccc(Cl)cc1)N(C(=O)c1cnccn1)c1ccc2c(c1)OCO2 (stereo not drawn)	-1.3	22.2*	2.2	11.0	0.1
Cc1ccc(CNCCNCCO)s1	-4.3	22.2*	-5.0	12.0	0.9
C[C@@H](CN1C2=NC[C@H](Cc3ccc(O)cc3)N2C[C@H]1Cc1ccc(O)cc1)NC(=O)CCC1CCCCC1	0.2	-0.3	1.7	1.8	2.3
CCN(C(=O)COC(=O)/C=C/c1cnc2ccccc2n1)c1ccccc1	-4.0	25.7*	-7.3	-0.9	1.5
O=C(OCC(=O)N(Cc1ccccc1)Cc1ccccc1)c1ccccc1NCCO	2.7	5.4	3.0	1.2	-1.6
CCN(CC)S(=O)(=O)c1cccc(NC(=O)CNc2cccc(S(=O)(=O)N3CCOCC3)c2)c1	/	/	/	/	-1.3
CC(=O)Nc1cccc(-c2ccnc3c2CC(C(=O)NCc2ccc(F)c(F)c2)O3)c1 (stereo not drawn)	-0.7	2.2	-9.1	1.5	0.8
COCCCn1cc(CN(C)C2CN(Cc3cn(CCCOC)nn3)S(=O)(=O)C2)nn1 (stereo not drawn)	1.7	24.4*	0.4	7.9	/
COc1cccc2c1NC(C(=O)O)C1CC=CC21 (stereo not drawn)	/	/	/	/	7.6*
O=P(c1ccccc1)(c1ccccc1)c1cc(S(=O)(=O)O)ccc1O	2.4	27.1*	-1.3	6.2	1.6
COc1ccc(S(=O)(=O)NCc2ccccn2)cc1NC(=O)c1ccccc1	3.1	35.5*	11.2	11.2	0.7
COc1ccc(CCNC(=O)Cn2nnc(C(=O)Nc3cccc(C)c3C)c2N)cc1OC	0.1	-1.9	-0.1	1.8	1.1
CCOC(=O)c1c(NC(=O)COC(=O)c2ccc(Cl)nc2)sc(C)c1C	5.5	0.4	-0.2	5.0	3.7
CCC(Sc1nc2ncnc(N)c2[nH]1)C(=O)O (stereo not drawn)	-0.3	20.7*	-0.1	1.5	0.4
COC(=O)COc1ccc(NC(=O)C(c2ccccc2)c2ccccc2)cc1	1.4	1.5	-3.9	-2.9	-1.0
C#CCOCCOCCOCCNc1nc(N2CCN(C(=O)CCCCCCCCCCNC(=O)[C@H](CCCCN)n3cc(CCO)nn3)CC2)nc(N2CCN(C(=O)CCCCCCCCCCNC(=O)[C@H](CCCN=C(N)N)n3cc(C[C@@H](C)CC)nn3)CC2)n1	/	/	/	/	21.7*
COc1ccc(CCNC(=O)c2cc3c(=O)n4ccccc4nc3n(CCCN3CCOCC3)c2=N)cc1	-0.2	23.6*	8.0	-4.5	-3.3
Cc1ccc(N2CC(=O)Nc3c(sc4nc(C)cc(C)c34)C2=O)cc1	3.0	25.2*	-10.1	5.6	1.4
COc1ccc(-n2c(C)cc(C(=O)CCl)c2C)cc1	2.1	23.6*	-5.2	3.1	-2.4
Cc1nn(C)cc1S(=O)(=O)Nc1cccc(Cl)c1	-4.6	1.6	-1.7	-0.4	-0.9
Cn1cccc1/C=N/NC(=O)c1ccc[n+]([O-])c1	2.1	22.1*	0.7	0.7	-1.4
CN(C)C(=S)Oc1ccccc1C1(C)OCCO1	2.2	8.7	4.1	6.2	-3.4
CSCCC(=O)N1CCCC(N(C)CCc2ccccc2)C1 (stereo not drawn)	-5.0	0.0	-10.2	5.1	2.0
